Measurements from the supplement of paper PMC10849652.
Of roughly 8,800 targets only a part is listed; those with a hit were picked by preference. About 0.5% of all pairs of compound and target were hits.

Assays:
Assay in all cases: log2 fold change, soluble protein after heating vs DMSO (PISA); higher = thermal stabilisation; K562 lysate, 10 uM; active = over 0.2 and 3.5 SD of the protein, either way, in both replicates (recomputed)
[1] = compound: CCCS(=O)(=O)Nc1ccc(F)c(C(=O)c2c[nH]c3ncc(Cl)cc23)c1F
Outline: (§1)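 Thermal stability, expressed as log-two fold change relative to solvent controls, is given from duplicates. Crude K562 extract in PBS pH 7.4 with 1 mM MgCl2, at 1 mg/mL protein, was treated with 10 μM compound for 30 min and heated in aliquots for 3 min across 48°C-58°C. After pooling, adjustment to 0.5% NP-40 at 4°C and centrifugation at 21,000xg for 90 min, supernatant protein was measured by TMTpro 16plex LC-MS/MS with channel sums equalised.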

[2] = compound: CC[C@@H]1C(=O)N(C)c2cnc(Nc3ccc(C(=O)NC4CCN(C)CC4)cc3OC)nc2N1C1CCCC1
Outline: as §1

volasertib = compound: CC[C@@H]1C(=O)N(C)c2cnc(Nc3ccc(C(=O)N[C@H]4CC[C@H](N5CCN(CC6CC6)CC5)CC4)cc3OC)nc2N1C(C)C [volasertib]
Outline: as §1

vemurafenib = compound: CCCS(=O)(=O)Nc1ccc(F)c(C(=O)c2c[nH]c3ncc(-c4ccc(Cl)cc4)cc23)c1F [vemurafenib]
Outline: as §1

[3] = compound: CCn1c(C(=O)N(C2CC2)C2CC2)cc2c3c(ncn3C)c(Nc3cc(C)n(C)n3)nc21
Outline: as §1

saracatinib = compound: CN1CCN(CCOc2cc(OC3CCOCC3)c3c(Nc4c(Cl)ccc5c4OCO5)ncnc3c2)CC1 [saracatinib]
Outline: as §1

sotrastaurin = compound: CN1CCN(c2nc(C3=C(c4c[nH]c5ccccc45)C(=O)NC3=O)c3ccccc3n2)CC1 [sotrastaurin]
Outline: as §1

barasertib = compound: CCN(CCCOc1ccc2c(Nc3cc(CC(=O)Nc4cccc(F)c4)[nH]n3)ncnc2c1)CCOP(=O)(O)O [barasertib]
Outline: as §1

[4] = compound: CCn1cc(-c2ccnc3[nH]c(-c4cccc(CN(C)C)c4)cc23)c(-c2ccc(NC(=O)N(C)C)cc2)n1
Outline: as §1

[5] = compound: CN1CCC(CNc2ccc3ncc(-c4cccc(OC(F)(F)F)c4)n3n2)CC1
Outline: as §1

Sequence of UniProt Q9NXR5 (Q9NXR5 whole entry, looked up): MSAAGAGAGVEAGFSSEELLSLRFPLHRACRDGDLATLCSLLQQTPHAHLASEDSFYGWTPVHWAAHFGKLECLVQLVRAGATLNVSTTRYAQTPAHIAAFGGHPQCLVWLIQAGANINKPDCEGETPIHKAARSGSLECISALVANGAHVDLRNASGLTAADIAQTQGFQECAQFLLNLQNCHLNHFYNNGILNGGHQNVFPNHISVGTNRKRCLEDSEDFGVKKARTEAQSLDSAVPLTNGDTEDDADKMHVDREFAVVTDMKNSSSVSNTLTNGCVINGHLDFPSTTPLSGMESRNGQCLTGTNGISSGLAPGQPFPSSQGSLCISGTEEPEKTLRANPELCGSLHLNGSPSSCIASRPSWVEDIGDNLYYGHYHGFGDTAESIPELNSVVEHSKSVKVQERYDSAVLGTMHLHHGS
Sequence of UniProt Q2VPB7 (Q2VPB7 whole entry, looked up): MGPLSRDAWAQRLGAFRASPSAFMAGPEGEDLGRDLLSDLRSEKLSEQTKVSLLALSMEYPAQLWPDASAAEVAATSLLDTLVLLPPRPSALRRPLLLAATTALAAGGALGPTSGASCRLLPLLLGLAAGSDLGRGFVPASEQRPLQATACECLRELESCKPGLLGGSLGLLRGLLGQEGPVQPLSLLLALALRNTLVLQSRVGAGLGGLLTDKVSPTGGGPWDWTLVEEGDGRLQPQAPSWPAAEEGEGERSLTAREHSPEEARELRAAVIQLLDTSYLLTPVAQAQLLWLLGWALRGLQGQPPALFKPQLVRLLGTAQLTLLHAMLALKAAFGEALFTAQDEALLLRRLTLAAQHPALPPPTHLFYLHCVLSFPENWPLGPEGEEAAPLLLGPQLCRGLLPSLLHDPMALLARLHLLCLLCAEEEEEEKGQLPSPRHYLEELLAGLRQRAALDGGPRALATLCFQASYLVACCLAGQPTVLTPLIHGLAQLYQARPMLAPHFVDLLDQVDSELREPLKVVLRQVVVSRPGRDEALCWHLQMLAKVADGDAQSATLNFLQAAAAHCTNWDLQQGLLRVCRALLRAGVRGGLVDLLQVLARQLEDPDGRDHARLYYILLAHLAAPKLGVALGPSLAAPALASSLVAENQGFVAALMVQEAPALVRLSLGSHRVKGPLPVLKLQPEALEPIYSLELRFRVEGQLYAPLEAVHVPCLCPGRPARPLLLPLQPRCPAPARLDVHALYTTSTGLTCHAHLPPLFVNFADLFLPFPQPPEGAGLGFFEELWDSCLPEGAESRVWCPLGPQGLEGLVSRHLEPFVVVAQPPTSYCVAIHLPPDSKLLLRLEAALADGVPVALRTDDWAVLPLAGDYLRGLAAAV
Sequence of UniProt P30838 (P30838 whole entry, looked up): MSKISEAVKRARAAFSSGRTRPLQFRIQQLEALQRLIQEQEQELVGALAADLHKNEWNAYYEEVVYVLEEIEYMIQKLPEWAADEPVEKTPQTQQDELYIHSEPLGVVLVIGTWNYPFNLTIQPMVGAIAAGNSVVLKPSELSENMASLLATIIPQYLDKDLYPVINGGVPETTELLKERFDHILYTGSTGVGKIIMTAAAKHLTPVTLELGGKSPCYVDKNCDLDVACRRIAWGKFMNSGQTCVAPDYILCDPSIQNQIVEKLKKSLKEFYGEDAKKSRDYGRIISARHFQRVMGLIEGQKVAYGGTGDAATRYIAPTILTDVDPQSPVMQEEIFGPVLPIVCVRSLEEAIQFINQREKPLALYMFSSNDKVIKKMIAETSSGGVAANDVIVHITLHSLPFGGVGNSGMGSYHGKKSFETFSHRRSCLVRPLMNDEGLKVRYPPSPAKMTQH
Sequence of UniProt Q9Y303 (Q9Y303 whole entry, looked up): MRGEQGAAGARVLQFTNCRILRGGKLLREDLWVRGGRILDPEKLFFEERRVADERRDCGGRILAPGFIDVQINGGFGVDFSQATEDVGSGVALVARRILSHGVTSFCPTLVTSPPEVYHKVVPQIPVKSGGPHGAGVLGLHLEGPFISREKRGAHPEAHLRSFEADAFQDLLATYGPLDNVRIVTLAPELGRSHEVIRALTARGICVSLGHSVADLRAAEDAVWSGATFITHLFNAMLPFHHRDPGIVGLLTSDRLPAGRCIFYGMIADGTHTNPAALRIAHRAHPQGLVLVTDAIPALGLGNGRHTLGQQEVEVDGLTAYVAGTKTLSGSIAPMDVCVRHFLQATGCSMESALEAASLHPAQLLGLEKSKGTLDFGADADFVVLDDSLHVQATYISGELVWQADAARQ
Sequence of UniProt P54886 (P54886 whole entry, looked up): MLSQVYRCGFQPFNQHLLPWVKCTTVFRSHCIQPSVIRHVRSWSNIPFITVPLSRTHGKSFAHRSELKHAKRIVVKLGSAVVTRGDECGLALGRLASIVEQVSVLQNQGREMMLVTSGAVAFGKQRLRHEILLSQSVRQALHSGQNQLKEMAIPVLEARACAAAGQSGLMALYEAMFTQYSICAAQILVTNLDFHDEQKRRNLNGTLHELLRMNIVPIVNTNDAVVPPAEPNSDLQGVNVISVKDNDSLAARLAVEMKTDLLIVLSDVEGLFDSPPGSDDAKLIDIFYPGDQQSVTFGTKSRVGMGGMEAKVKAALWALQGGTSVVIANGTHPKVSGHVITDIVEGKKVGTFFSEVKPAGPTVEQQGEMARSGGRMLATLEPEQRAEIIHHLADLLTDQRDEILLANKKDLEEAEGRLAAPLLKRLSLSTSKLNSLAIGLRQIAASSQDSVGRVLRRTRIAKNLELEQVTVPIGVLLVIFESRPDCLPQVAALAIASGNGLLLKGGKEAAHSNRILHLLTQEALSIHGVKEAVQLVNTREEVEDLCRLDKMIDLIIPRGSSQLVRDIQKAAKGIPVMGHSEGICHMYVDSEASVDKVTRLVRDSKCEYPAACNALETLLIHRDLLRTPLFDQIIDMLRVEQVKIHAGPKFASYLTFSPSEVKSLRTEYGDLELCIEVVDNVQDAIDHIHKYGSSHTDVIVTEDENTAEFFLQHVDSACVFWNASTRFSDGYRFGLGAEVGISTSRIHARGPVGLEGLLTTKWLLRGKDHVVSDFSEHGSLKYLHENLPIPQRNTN
Sequence of UniProt Q9UHB7 (Q9UHB7 whole entry, looked up): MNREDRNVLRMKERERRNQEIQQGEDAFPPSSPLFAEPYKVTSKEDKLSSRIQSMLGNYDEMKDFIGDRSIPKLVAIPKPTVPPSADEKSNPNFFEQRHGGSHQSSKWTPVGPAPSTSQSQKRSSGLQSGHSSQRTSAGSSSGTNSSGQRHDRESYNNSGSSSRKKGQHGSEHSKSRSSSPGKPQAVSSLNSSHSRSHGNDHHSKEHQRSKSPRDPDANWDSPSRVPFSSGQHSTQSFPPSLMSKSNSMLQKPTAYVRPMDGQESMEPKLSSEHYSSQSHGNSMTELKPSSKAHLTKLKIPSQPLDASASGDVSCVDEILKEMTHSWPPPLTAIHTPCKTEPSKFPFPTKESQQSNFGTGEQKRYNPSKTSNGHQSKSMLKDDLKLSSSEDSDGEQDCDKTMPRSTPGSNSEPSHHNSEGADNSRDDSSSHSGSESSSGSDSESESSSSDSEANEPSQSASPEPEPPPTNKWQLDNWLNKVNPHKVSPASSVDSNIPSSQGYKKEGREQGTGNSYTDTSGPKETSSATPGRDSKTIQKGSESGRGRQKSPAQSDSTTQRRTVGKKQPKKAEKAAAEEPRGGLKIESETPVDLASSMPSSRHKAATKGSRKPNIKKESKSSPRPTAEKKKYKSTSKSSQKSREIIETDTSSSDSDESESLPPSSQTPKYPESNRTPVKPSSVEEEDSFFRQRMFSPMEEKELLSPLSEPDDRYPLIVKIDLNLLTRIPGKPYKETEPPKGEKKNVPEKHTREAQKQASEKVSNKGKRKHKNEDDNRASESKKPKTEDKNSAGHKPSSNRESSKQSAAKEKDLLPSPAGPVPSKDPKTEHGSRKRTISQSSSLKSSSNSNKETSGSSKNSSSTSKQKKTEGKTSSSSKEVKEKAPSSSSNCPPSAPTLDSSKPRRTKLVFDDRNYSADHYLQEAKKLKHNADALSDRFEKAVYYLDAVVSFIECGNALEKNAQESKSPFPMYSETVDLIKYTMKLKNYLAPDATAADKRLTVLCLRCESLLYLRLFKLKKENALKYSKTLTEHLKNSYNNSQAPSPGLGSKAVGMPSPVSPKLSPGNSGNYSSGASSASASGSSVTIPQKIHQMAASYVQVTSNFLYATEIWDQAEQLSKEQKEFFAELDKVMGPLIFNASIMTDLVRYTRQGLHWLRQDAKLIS
Sequence of UniProt P27216 (P27216 whole entry, looked up): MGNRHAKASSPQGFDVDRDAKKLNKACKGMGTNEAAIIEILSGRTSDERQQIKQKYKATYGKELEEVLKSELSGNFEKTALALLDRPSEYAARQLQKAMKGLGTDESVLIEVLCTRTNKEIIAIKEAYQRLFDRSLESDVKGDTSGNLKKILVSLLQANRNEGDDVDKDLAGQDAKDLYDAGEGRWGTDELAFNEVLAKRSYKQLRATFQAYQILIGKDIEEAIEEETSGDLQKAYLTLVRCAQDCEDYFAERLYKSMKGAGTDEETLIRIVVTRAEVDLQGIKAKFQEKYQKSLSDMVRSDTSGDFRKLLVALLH
Sequence of UniProt Q3SXY8 (Q3SXY8 whole entry, looked up): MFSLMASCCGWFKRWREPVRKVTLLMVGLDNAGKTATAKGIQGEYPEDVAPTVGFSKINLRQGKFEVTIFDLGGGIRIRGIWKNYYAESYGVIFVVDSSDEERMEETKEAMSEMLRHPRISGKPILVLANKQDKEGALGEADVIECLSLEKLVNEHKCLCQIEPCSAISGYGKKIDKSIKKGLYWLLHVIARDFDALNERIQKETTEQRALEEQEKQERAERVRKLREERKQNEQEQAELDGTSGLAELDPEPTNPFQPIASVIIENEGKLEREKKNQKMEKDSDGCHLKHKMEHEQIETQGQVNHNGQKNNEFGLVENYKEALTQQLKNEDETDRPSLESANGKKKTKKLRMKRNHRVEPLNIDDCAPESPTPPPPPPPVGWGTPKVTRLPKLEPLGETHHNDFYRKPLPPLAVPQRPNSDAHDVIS
Sequence of UniProt P14621 (P14621 whole entry, looked up): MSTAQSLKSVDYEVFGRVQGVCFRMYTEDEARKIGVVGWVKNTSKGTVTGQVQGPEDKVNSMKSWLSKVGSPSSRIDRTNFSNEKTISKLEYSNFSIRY

| Target | log2 fold change [1] | log2 fold change [2] | log2 fold change (volasertib) | log2 fold change (vemurafenib) | log2 fold change [3] | log2 fold change (saracatinib) | log2 fold change (sotrastaurin) | log2 fold change (barasertib) | log2 fold change [4] | log2 fold change [5] |
| --- | --- | --- | --- | --- | --- | --- | --- | --- | --- | --- |
| ACTG1 (UniProt K7EM38) | -0.259 (inactive) | -0.208 (inactive) | -0.124 (inactive) | – | – | – | – | – | – | – |
| ALDH18A1 isoform 2 (UniProt P54886) | – | – | – | 0.308 (inactive) | 0.043 (inactive) | 0.13 (inactive) | 0.121 (inactive) | – | – | – |
| AP5B1 (UniProt Q2VPB7) | 0.062 (inactive) | 0.066 (inactive) | 0.011 (inactive) | – | 0.001 (inactive) | -0.014 (inactive) | -0.062 (inactive) | 0.035 (inactive) | 0.002 (inactive) | 0.045 (inactive) |
| ACYP2 (UniProt P14621) | -0.023 (inactive) | – | 0.011 (inactive) | -0.245 (inactive) | -0.007 (inactive) | – | -0.019 (inactive) | 0.04 (inactive) | 0.189 (inactive) | -0.036 (inactive) |
| ALDH3A1 (UniProt P30838) | 0.014 (inactive) | – | 0.035 (inactive) | – | -0.399 (inactive) | 1.2 (active) | -0.007 (inactive) | – | -0.618 (inactive) | 0.216 (inactive) |
| AKAP11 (UniProt Q9UKA4) | -0.029 (inactive) | 0.051 (inactive) | 0.038 (inactive) | -0.272 (inactive) | -0.055 (inactive) | 0.028 (inactive) | -0.103 (inactive) | 0.082 (inactive) | 0.044 (inactive) | -0.024 (inactive) |
| ANKRD30A (UniProt Q9BXX3) | 0.111 (inactive) | -0.102 (inactive) | -0.08 (inactive) | – | 0.152 (inactive) | 0.072 (inactive) | 0.032 (inactive) | 0.087 (inactive) | 0.262 (inactive) | 0.891 (inactive) |
| ARL13B (UniProt Q3SXY8) | -0.039 (inactive) | – | 0.065 (inactive) | -0.075 (inactive) | -0.043 (inactive) | 0.007 (inactive) | 0.117 (inactive) | -0.041 (inactive) | 0.325 (inactive) | -0.246 (inactive) |
| AMDHD2 (UniProt Q9Y303) | – | – | – | -0.128 (inactive) | – | – | 0.047 (inactive) | – | -0.116 (inactive) | 0.052 (inactive) |
| ARHGEF2 (UniProt V9GYF0) | 0.05 (inactive) | 0.022 (inactive) | -0.022 (inactive) | -0.013 (inactive) | 0.11 (inactive) | -0.114 (inactive) | – | – | – | – |
| ANXA13 isoform 2 (UniProt P27216) | -0.071 (inactive) | – | -0.035 (inactive) | -0.129 (inactive) | 0.131 (inactive) | 0.004 (inactive) | -0.001 (inactive) | 0.091 (inactive) | -0.179 (inactive) | 0.106 (inactive) |
| AGGF1 (UniProt Q8N302) | -0.043 (inactive) | 0.084 (inactive) | -0.06 (inactive) | 0.112 (inactive) | 0.001 (inactive) | – | 0.025 (inactive) | 0.115 (inactive) | -0.43 (active) | 0.175 (inactive) |
| ACOX1 isoform 2 (UniProt Q15067) | 0.003 (inactive) | 0.015 (inactive) | 0.053 (inactive) | 0.017 (inactive) | -0.026 (inactive) | -0.014 (inactive) | 0.004 (inactive) | -0.029 (inactive) | -0.038 (inactive) | 0.1 (inactive) |
| ADK, A0A5F9ZH76 | -0.174 (inactive) | – | 0.167 (inactive) | – | – | – | – | -0.019 (inactive) | – | – |
| AFF4 (UniProt Q9UHB7) | -0.012 (inactive) | 0.001 (inactive) | -0.019 (inactive) | 0.157 (inactive) | 0.023 (inactive) | -0.009 (inactive) | 0.002 (inactive) | -0.072 (inactive) | -0.133 (inactive) | -0.04 (inactive) |
| ANKRD40 (UniProt Q6AI12) | – | -0.118 (inactive) | – | 0.501 (inactive) | -0.066 (inactive) | -0.101 (inactive) | 0.012 (inactive) | -0.091 (inactive) | 0.094 (inactive) | -0.075 (inactive) |
| ALKBH7 (UniProt Q9BT30) | – | -0.031 (inactive) | – | – | 0.072 (inactive) | -0.012 (inactive) | -0.016 (inactive) | – | 0.233 (inactive) | -0.2 (inactive) |
| ADAM17 (UniProt P78536) | – | -0.151 (inactive) | – | 0.071 (inactive) | -0.027 (inactive) | -0.011 (inactive) | 0.002 (inactive) | -0.184 (inactive) | 0.065 (inactive) | 0.001 (inactive) |
| ACVR1 (UniProt Q04771) | – | – | – | – | – | – | – | -0.115 (inactive) | -0.244 (inactive) | 0.815 (active) |
| ACAT1, A0A5F9ZHJ0 | – | – | – | – | -0.131 (inactive) | – | – | – | -0.006 (inactive) | 0.081 (inactive) |
| ABL1 isoform 2 (UniProt P00519) | 0.125 (inactive) | -0.03 (inactive) | -0.012 (inactive) | 0.05 (inactive) | -0.048 (inactive) | – | -0.012 (inactive) | 0.031 (inactive) | 0.156 (inactive) | -0.097 (inactive) |
| ALG13 isoform 2 (UniProt Q9NP73) | – | – | – | – | – | – | – | – | 0.016 (inactive) | -0.098 (inactive) |
| ANKRD10 (UniProt Q9NXR5) | -0.035 (inactive) | – | 0.1 (inactive) | 0.056 (inactive) | 0.115 (inactive) | 0.017 (inactive) | 0.01 (inactive) | 0.137 (inactive) | -0.19 (inactive) | -0.022 (inactive) |
